# Data as given in the supplement of paper PMC8728848.
# This is one part of a sample in which the strongest signals are shown more often than they occur.
# B1: Mincle (Bos taurus) (protein)
# chain: MNSSTSPASQTERRCFSFQLFSWAIAGTSILLLSACFITRCVVTYSIFQLCDEKKFQPPGDSMELSCYNDGSGSVKNCCPLKWFHFQSSCYLFSPDTMSWRASLKNCSSMGAHLVVINTQEEQEFLYYTKPRKKEFYIGLTDQVTEGQWQWVDGTPFTKSLSFWDAGEPNNLVIVEDCATIRDSSNPRQNWNDVPCFFNMFRVCEMPERKI
# Key:
# Test in all cases: glycan array binding signal (z-score within array); higher = stronger binding
# Conditions in all cases: glycan notation: IUPAC condensed, linker removed
# Gal6P(b1-4)GlcNAc = target: Gal6P(b1-4)GlcNAc
# How it was run: (§1)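 Columns mapping to the same glycan were averaged after glycan names were converted to IUPAC-condensed notation. The data come from 3228 arrays in the Consortium for Functional Glycomics database, limited to those with an available protein sequence. Binding is reported as a within-array Z-score averaged across arrays of one protein sequence and across linkers.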
# GalNAc(a1-3)Gal = target: GalNAc(a1-3)Gal
# How it was run: as §1
# GalNAc(a1-3)GalNAc = target: GalNAc(a1-3)GalNAc
# How it was run: as §1
# GalNAc(b1-4)GlcNAc = target: GalNAc(b1-4)GlcNAc
# How it was run: as §1
# [1] = target: GlcNAc(a1-4)Gal(b1-4)GlcNAc(b1-3)Gal(b1-4)GlcNAc(b1-3)Gal(b1-4)GlcNAc
# How it was run: as §1
# [2] = target: GlcNAc(b1-3)Gal(b1-4)GlcNAc(b1-2)[GlcNAc(b1-3)Gal(b1-4)GlcNAc(b1-6)]Man(a1-6)[GlcNAc(b1-3)Gal(b1-4)GlcNAc(b1-2)Man(a1-3)]Man(b1-4)GlcNAc(b1-4)GlcNAc
# How it was run: as §1
# [3] = target: GlcNAc(b1-3)Gal(b1-4)GlcNAc(b1-3)Gal(b1-4)GlcNAc
# How it was run: as §1
# [4] = target: GlcNAc(b1-3)Gal(b1-4)GlcNAc(b1-3)Gal(b1-4)GlcNAc(b1-3)Gal(b1-4)GlcNAc(b1-2)Man(a1-3)[GlcNAc(b1-3)Gal(b1-4)GlcNAc(b1-3)Gal(b1-4)GlcNAc(b1-3)Gal(b1-4)GlcNAc(b1-2)Man(a1-6)]Man(b1-4)GlcNAc(b1-4)[Fuc(a1-6)]GlcNAc
# How it was run: as §1
# [5] = target: GlcNAc(b1-3)Gal(b1-4)GlcNAc(b1-3)[GlcNAc(b1-3)Gal(b1-4)GlcNAc(b1-3)]GalNAc
# How it was run: as §1
# [6] = target: GlcNAc(b1-3)[GlcNAc(b1-4)][GlcNAc(b1-6)]GlcNAc
# How it was run: as §1
# [7] = target: GlcNAc(b1-3)[GlcNAc(b1-6)]GalNAc
# How it was run: as §1
# [8] = target: GlcNAc(b1-4)GlcNAc(b1-4)GlcNAc
# How it was run: as §1
# Kdn(a2-3)Gal(b1-3)GlcNAc = target: Kdn(a2-3)Gal(b1-3)GlcNAc
# How it was run: as §1
# [9] = target: Man(a1-2)Man(a1-2)Man(a1-3)Man
# How it was run: as §1
# [10] = target: Man(a1-2)Man(a1-2)Man(a1-6)[Man(a1-3)]Man
# How it was run: as §1
# Man(a1-2)Man(a1-3)Man = target: Man(a1-2)Man(a1-3)Man
# How it was run: as §1
# [11] = target: Man(a1-2)Man(a1-3)[Man(a1-2)Man(a1-6)]Man
# How it was run: as §1
# [12] = target: Man(a1-2)Man(a1-3)[Man(a1-2)Man(a1-6)]Man(a1-6)[Man(a1-2)Man(a1-2)Man(a1-3)]Man
# How it was run: as §1
# [13] = target: Man(a1-2)Man(a1-6)[Man(a1-3)]Man(a1-6)[Man(a1-2)Man(a1-2)Man(a1-3)]Man(b1-4)GlcNAc(b1-4)GlcNAc
# How it was run: as §1
# Man(a1-3)[Man(a1-6)]Man = target: Man(a1-3)[Man(a1-6)]Man
# How it was run: as §1
# [14] = target: Man(a1-3)[Man(a1-6)]Man(a1-6)[Man(a1-2)Man(a1-3)]Man(b1-4)GlcNAc(b1-4)GlcNAc
# How it was run: as §1
# [15] = target: Neu5Ac(a2-3)Gal(b1-3)GalNAc(b1-4)Gal(b1-4)Glc
# How it was run: as §1
# [16] = target: Neu5Ac(a2-3)Gal(b1-3)GlcNAc6S
# How it was run: as §1
# [17] = target: Neu5Ac(a2-3)Gal(b1-3)[GlcNAc(b1-6)]GalNAc
# How it was run: as §1
# [18] = target: Neu5Ac(a2-3)Gal(b1-3)[Neu5Ac(a2-6)]GalNAc
# How it was run: as §1
# [19] = target: Neu5Ac(a2-3)Gal(b1-4)GlcNAc(b1-2)Man(a1-3)[GlcNAc(b1-4)][Neu5Ac(a2-3)Gal(b1-4)GlcNAc(b1-2)Man(a1-6)]Man(b1-4)GlcNAc(b1-4)GlcNAc
# How it was run: as §1
# [20] = target: Neu5Ac(a2-3)Gal(b1-4)GlcNAc(b1-3)Gal(b1-3)GlcNAc
# How it was run: as §1
# [21] = target: Neu5Ac(a2-3)Gal(b1-4)GlcNAc(b1-3)Gal(b1-4)GlcNAc(b1-3)Gal(b1-4)GlcNAc(b1-2)Man(a1-3)[Neu5Ac(a2-3)Gal(b1-4)GlcNAc(b1-3)Gal(b1-4)GlcNAc(b1-3)Gal(b1-4)GlcNAc(b1-2)Man(a1-6)]GalNAc
# How it was run: as §1
# [22] = target: Neu5Ac(a2-3)Gal(b1-4)[Fuc(a1-3)]GlcNAc(b1-6)[Gal(b1-3)]GalNAc
# How it was run: as §1
# [23] = target: Neu5Ac(a2-6)Gal(b1-4)GlcNAc(b1-2)Man(a1-3)[Neu5Ac(a2-6)Gal(b1-4)GlcNAc(b1-2)Man(a1-6)]Man(b1-4)GlcNAc(b1-4)[Fuc(a1-6)]GlcNAc
# How it was run: as §1
# [24] = target: Neu5Ac(a2-6)Gal(b1-4)GlcNAc(b1-2)Man(a1-6)Man(b1-4)GlcNAc(b1-4)GlcNAc
# How it was run: as §1
# [25] = target: Neu5Ac(a2-6)Gal(b1-4)GlcNAc(b1-6)GalNAc
# How it was run: as §1
binder,measurement,setting,value
B1,glycan array binding signal (z-score),Gal6P(b1-4)GlcNAc,-0.035
same,glycan array binding signal (z-score),GalNAc(a1-3)Gal,-1.18
same,glycan array binding signal (z-score),GalNAc(a1-3)GalNAc,0.166
same,glycan array binding signal (z-score),GalNAc(b1-4)GlcNAc,-0.149
same,glycan array binding signal (z-score),[1],0.104
same,glycan array binding signal (z-score),[2],1.42
same,glycan array binding signal (z-score),[3],-0.57
same,glycan array binding signal (z-score),[4],-0.142
same,glycan array binding signal (z-score),[5],0.084
same,glycan array binding signal (z-score),[6],5.17
same,glycan array binding signal (z-score),[7],0.888
same,glycan array binding signal (z-score),[8],-0.899
same,glycan array binding signal (z-score),Kdn(a2-3)Gal(b1-3)GlcNAc,0.033
same,glycan array binding signal (z-score),[9],6.56
same,glycan array binding signal (z-score),[10],4.79
same,glycan array binding signal (z-score),Man(a1-2)Man(a1-3)Man,3.01
same,glycan array binding signal (z-score),[11],7.29
same,glycan array binding signal (z-score),[12],3.54
same,glycan array binding signal (z-score),[13],0.474
same,glycan array binding signal (z-score),Man(a1-3)[Man(a1-6)]Man,6.16
same,glycan array binding signal (z-score),[14],3.43
same,glycan array binding signal (z-score),[15],-1.13
same,glycan array binding signal (z-score),[16],1.11
same,glycan array binding signal (z-score),[17],-0.595
same,glycan array binding signal (z-score),[18],-0.943
same,glycan array binding signal (z-score),[19],0.061
same,glycan array binding signal (z-score),[20],0.02
same,glycan array binding signal (z-score),[21],4.3
same,glycan array binding signal (z-score),[22],0.16
same,glycan array binding signal (z-score),[23],0.527
same,glycan array binding signal (z-score),[24],0.271
same,glycan array binding signal (z-score),[25],0.439
